# The supplement of paper PMC9694430
# Experiments:
# Assay in all cases: thermal shift delta Tm vs DMSO control; higher = stronger stabilization (binding)
# Conditions in all cases: 12.5 µM; protein concentration 2 µM
# LOC_OS02G45750-cb003 = test system: LOC_OS02G45750-cb003
# In short: (§1)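 Purified, E. coli-expressed rice kinase domain constructs were tested by differential scanning fluorimetry in 96-well plates: 19.5 μl of 2 μM kinase in 100 mM potassium phosphate pH 7.5, 150 mM NaCl, 10% glycerol, 5 × SYPRO Orange, plus compound in DMSO. Fluorescence was read from 25°C to 95°C at 0.05°C/s. Melting temperatures came from Boltzmann fits, and the shift is the triplicate mean relative to protein with DMSO alone.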
# LOC_OS02G54510-cb004 = test system: LOC_OS02G54510-cb004
# In short: as §1
# LOC_OS03G04050-cb001 = test system: LOC_OS03G04050-cb001
# In short: as §1
# LOC_OS03G12390-cb001 = test system: LOC_OS03G12390-cb001
# In short: as §1
# LOC_OS03G27990-cb004 = test system: LOC_OS03G27990-cb004
# In short: as §1
# LOC_OS03G50450-cb001 = test system: LOC_OS03G50450-cb001
# In short: as §1
# LOC_OS03G50810-cb003 = test system: LOC_OS03G50810-cb003
# In short: as §1
# LOC_OS04G35114-cb001 = test system: LOC_OS04G35114-cb001
# In short: as §1
# LOC_OS04G38480-cb003 = test system: T1, LOC_OS04G38480-cb003
# T1 sequence (whole entry): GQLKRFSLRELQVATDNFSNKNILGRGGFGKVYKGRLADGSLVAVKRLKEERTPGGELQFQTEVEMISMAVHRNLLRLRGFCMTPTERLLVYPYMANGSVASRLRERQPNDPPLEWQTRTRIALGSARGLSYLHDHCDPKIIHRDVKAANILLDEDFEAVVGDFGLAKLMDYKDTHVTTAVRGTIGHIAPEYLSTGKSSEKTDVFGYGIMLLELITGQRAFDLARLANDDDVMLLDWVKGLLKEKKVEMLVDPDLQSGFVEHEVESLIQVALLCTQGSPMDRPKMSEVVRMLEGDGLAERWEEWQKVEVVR
# In short: as §1
# LOC_OS04G41100-cb001 = test system: T2, LOC_OS04G41100-cb001
# T2 sequence (whole entry): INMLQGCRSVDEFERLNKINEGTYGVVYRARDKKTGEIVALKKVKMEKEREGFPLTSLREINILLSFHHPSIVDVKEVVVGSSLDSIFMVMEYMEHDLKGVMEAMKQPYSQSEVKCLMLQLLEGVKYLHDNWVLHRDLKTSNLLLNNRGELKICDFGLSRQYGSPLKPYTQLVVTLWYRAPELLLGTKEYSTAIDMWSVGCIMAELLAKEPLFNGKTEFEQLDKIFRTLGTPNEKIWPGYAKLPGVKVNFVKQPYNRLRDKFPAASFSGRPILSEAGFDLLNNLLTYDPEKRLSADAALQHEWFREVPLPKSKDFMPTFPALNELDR
# In short: as §1
SMILES,thermal shift delta Tm (LOC_OS02G45750-cb003),thermal shift delta Tm (LOC_OS02G54510-cb004),thermal shift delta Tm (LOC_OS03G04050-cb001),thermal shift delta Tm (LOC_OS03G12390-cb001),thermal shift delta Tm (LOC_OS03G27990-cb004),thermal shift delta Tm (LOC_OS03G50450-cb001),thermal shift delta Tm (LOC_OS03G50810-cb003),thermal shift delta Tm (LOC_OS04G35114-cb001),thermal shift delta Tm (LOC_OS04G38480-cb003),thermal shift delta Tm (LOC_OS04G41100-cb001)
Cc1nc(NC(=O)N2CCC[C@H]2C(N)=O)sc1-c1ccnc(C(C)(C)C(F)(F)F)c1 [Alpelisib (BYL719)],-0.52 °C,0.02 °C,0.28 °C,0.2 °C,0.55 °C,0.38 °C,0.21 °C,1.56 °C,0.94 °C,0.49 °C
COCCOc1ccc2c(c1)ncn2-c1ccc2cccc(N3CCC(N)CC3)c2n1,16.5 °C,0.43 °C,0.25 °C,1.73 °C,6.71 °C,0.27 °C,8.81 °C,10 °C,2.9 °C,0.51 °C
Cn1cc(-c2cnn3c(N)c(Br)c([C@@H]4CCCNC4)nc23)cn1,2.88 °C,0.55 °C,0.3 °C,0.78 °C,0.85 °C,0.38 °C,1.12 °C,1.17 °C,2.62 °C,0.97 °C
CN1CCCN(C(=O)c2cccc(-c3ccc(/C=C4/C(=O)Nc5ccc(Cl)cc54)o3)c2)CC1,5.04 °C,0.59 °C,0.65 °C,3.37 °C,1.12 °C,0.49 °C,2.85 °C,4.61 °C,2.24 °C,1.74 °C
C=CC(=O)N[C@H]1CCOC[C@H]1Nc1ncc2cc(-c3c(Cl)c(OC)cc(OC)c3Cl)ccc2n1,1.19 °C,-0.3 °C,0.08 °C,-0.37 °C,-0.08 °C,0.02 °C,-0.2 °C,0.09 °C,0.04 °C,0.17 °C
CO[C@H]1C[C@@H]2CC[C@@H](C)[C@@](O)(O2)C(=O)C(=O)N2CCCC[C@H]2C(=O)O[C@H]([C@H](C)C[C@@H]2CC[C@@H](OC(=O)C(C)(CO)CO)[C@H](OC)C2)CC(=O)[C@H](C)/C=C(\C)[C@@H](O)[C@@H](OC)C(=O)[C@H](C)C[C@H](C)/C=C/C=C/C=C/1C,0.69 °C,-0.04 °C,0.5 °C,-0.26 °C,0.07 °C,0.44 °C,-0.05 °C,-0.13 °C,1.42 °C,0.7 °C
CCN1CCN(Cc2ccc(-c3cc4c(N[C@H](C)c5ccccc5)ncnc4[nH]3)cc2)CC1,6.37 °C,0.94 °C,-0.21 °C,1.63 °C,2.76 °C,0.56 °C,1.13 °C,3.16 °C,1.7 °C,0.38 °C
O=C(O)c1ccc2c3c1cccc3c(=O)n1c3ccccc3nc21,3.28 °C,0.56 °C,0.18 °C,2.82 °C,0.62 °C,0.23 °C,0.91 °C,2.73 °C,2.31 °C,1.19 °C
OC1CCC(Nc2ncc3nc(Nc4c(F)cc(F)cc4F)n([C@H]4CCOC4)c3n2)CC1 (stereo not given in full) [Tanzisertib(CC-930)],0.96 °C,0.18 °C,0.57 °C,0.23 °C,0.5 °C,0.44 °C,0.62 °C,0.93 °C,1.65 °C,0.44 °C
CN1CCN(c2ccc3nc(-c4c(N)c5c(F)cccc5[nH]c4=O)[nH]c3c2)CC1 [Dovitinib (TKI258) Lactate],16.7 °C,2.48 °C,1.03 °C,5.56 °C,8.6 °C,5.37 °C,7.48 °C,10 °C,3.95 °C,1.24 °C
